Assay outcomes as filed in PubChem.
An excerpt weighted towards active compounds, which were near 3.2% of everything screened.
DENV2 CPE rescue: protects cells from dengue virus 2 cytopathic effect; DENV2-infected cells, cytopathic effect rescue, plate reader; CPE inhibition, % at 9.99 µM; hit rate 1.7% among 350,000; in the data active = CPE inhibition above about 20%, passing the limit was not always enough; inconclusive = no clear call, values can overlap the other calls; tested in BHK-21 cells;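 also: 0% = median of neutral control wells and 100% = median of positive control wells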
Ecoli rRNA inh: inhibitors of bacterial rRNA selective over humanized ribosomes; E. coli WT GFP vs humanized-ribosome RFP mutants, fluorescence, 24 h; hits give low values; DMSO median 0, no signal -100; GFP signal change (wild-type ribosome), % (no concentration beside the values); hit rate 1.6% among 350,000; AID 720706;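 active = significant combined selectivity score with lowered wild-type GFP, culture density cut under 30%, mutant RFP and density less affected; inactive = any of these conditions unmet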
GSIS activator: primary screen for activators of insulin secretion dependent on glucose, INS-1E cells, GLuc reporter luminescence. INS-1E GLuc reporter insulin secretion, 2-3 h. activation, % at 16.6 µM. hit rate 0.61% among 370,000. AID 743287;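 active = lowest replicate activation of at least 40%, so every replicate reaches that level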;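 also: 0% = median of neutral control wells and 100% = median of IBMX positive control wells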
PGC1a acetyl inh: PGC1a acetylation modulation, inhibitor mode | U2OS PGC1a acetylation, AlphaScreen anti-acetyl-lysine; with virally co-expressed GCN5 acetyltransferase | inhibition, % at 15.6 µM | hit rate 0.17% among 350,000 | AID 651687;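 active = every replicate shows inhibition of at least 40%; inconclusive = mean inhibition at least 40% but some replicate below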;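 also: 0% = neutral control wells and 100% = positive control wells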
ERAP1 inh: blocks human ERAP1 aminopeptidase activity; inhibition, % at 10.7 µM; Q9NZ08; hit rate 0.15% among 340,000; AID 652197; recombinant ERAP1, Leu-AMC fluorescence, 60 min;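 active = mean replicate inhibition of at least 30%, or all replicates individually reaching that 30% level; inactive = mean below 30% and not every replicate reaching it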;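 also: 0% = neutral control wells and 100% = L-leucinethiol positive control wells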
Target sequence (Q9NZ08 whole entry, looked up): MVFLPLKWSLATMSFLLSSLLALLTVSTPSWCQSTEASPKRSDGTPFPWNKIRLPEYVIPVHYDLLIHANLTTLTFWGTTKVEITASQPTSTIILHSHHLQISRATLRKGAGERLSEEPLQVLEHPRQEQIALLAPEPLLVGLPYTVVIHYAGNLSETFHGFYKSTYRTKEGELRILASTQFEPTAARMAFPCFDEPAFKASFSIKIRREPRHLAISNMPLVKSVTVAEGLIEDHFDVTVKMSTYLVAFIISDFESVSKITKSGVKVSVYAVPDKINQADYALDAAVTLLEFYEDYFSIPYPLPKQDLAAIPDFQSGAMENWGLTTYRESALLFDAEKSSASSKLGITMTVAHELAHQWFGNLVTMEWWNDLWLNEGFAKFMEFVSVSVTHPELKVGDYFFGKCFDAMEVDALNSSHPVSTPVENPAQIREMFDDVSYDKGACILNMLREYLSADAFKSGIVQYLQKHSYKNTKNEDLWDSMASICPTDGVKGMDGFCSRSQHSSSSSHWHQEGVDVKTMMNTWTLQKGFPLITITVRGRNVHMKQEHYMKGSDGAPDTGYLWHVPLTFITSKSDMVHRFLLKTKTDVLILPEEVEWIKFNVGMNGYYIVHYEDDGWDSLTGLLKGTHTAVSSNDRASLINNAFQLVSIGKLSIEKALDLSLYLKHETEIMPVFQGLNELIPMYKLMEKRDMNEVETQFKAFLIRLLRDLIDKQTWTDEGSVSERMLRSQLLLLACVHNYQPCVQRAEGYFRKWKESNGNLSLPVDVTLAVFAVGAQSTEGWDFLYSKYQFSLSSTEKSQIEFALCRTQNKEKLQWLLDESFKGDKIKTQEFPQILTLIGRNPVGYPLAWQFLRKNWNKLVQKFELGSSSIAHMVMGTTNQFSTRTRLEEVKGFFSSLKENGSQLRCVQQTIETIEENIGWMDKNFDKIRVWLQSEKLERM
CaV13 FRET inh: Primary screen for inhibitors of IQ motif and Ca2+-dependent inactivation inhibitor domain binding in CACNA1D, Förster resonance energy transfer in living cells, …. HEK cells, CFP/YFP FRET ICDI-IQ, plate reader, 10 min; percent FRET-ratio fall versus neutral wells. inhibition, % at 12.3 µM. hit rate 0.098% among 340,000;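 active = mean replicate inhibition of at least 30% and at least 1% of replicates passing that level; inconclusive = only one of the two criteria is met; inactive = neither criterion is met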;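 also: 0% = median of the neutral control wells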
* hit, by the source's call; ? = inconclusive; · = not tested or not shown; + = active, no number.

SMILES | DENV2 CPE rescue | Ecoli rRNA inh | GSIS activator | PGC1a acetyl inh | ERAP1 inh | CaV13 FRET inh
CC(=O)c1ccc(NC(=S)Nc2ccc(Br)c(Cl)c2)cc1 | ? | -53.5 | -3.6 | 9.1 | -4.3 | -6.7
O=C(Oc1ccc(/C=N/NC(=O)c2ccccn2)cc1)c1cccc(Br)c1 | 16.0 | 7.3 | 43.9* | · | -0.1 | -9.6
CCN1CCN(c2ncnc3c2cnn3-c2ccc(Cl)cc2)CC1 | 50.5* | 1.5 | · | 6.8 | 3.2 | -5.8
CC(=O)N(C)C[C@H]1Oc2ncc(-c3ccc(C#N)cc3)cc2C(=O)N([C@H](C)CO)C[C@H]1C | 16.9 | 4.8 | 8.8 | 13.0 | -3.2 | ·
COC(=O)c1ccccc1NC(=O)N1CCN(c2ccc(OC)cc2)CC1 | 5.5 | -25.8 | 2.7 | · | -1.0 | 5.9
C[C@@H]1CN([C@@H](C)CO)C(=O)c2cc(/C=C/c3ccccc3)cnc2O[C@H]1CN(C)C(=O)c1ccc(F)cc1 | -3.6 | -5.9 | -36.1 | 9.8 | -2.7 | ·
S=C1NCCN1CC1CCN(CCCC2CCCC2)CC1 | 72.5* | 7.2 | -4.9 | 8.5 | -3.1 | ·
CCC(=O)Nc1ccc2c(c1)C(=O)N(C)C[C@H](OC)[C@H](C)CN(Cc1cncnc1)[C@@H](C)CO2 | · | -0.6 | -2.7 | -37.9 | · | ·
C[C@@H]1CN([C@H](C)CO)C(=O)c2cc(NC(=O)CCC(F)(F)F)ccc2O[C@@H]1CN(C)Cc1ccc2c(c1)OCO2 | -2.3 | 2.7 | 13.2 | -14.2 | 1.5 | ·
COc1ccc(S(=O)(=O)Nc2c(C)nn(C)c2C)cc1Br | 30.8* | -3.6 | -7.3 | -2.9 | -1.7 | -5.4
C=CC(C)(O)CCC=C(C)C (stereo not drawn) | 101.1* | 11.3 | -0.8 | -10.1 | 0.6 | ·
COc1cc(-c2cnc3c(NC=O)cc(-c4ccc(C)cc4)cn23)cc(OC)c1OC | 94.6* | 10.5 | 3.7 | -89.1 | -3.9 | -4.6
CCC(=O)Nc1ccc2c(c1)OC[C@H](C)N(C(=O)Cc1cccnc1)C[C@H](C)[C@H](OC)CN(C)C2=O | 1.1 | 3.8 | 9.5 | -3.2 | 0.9 | ·
Oc1cccc(NC(=S)N=Nc2c(O)[nH]c3ccccc23)c1 | 12.5 | -54.1* | 3.2 | 9.5 | 7.5 | -1.7
Cc1ccc(OCC(=O)NC2CC(C)(C)NC(C)(C)C2)c(C)c1 | -6.2 | 12.6 | 8.7 | 1.8 | 7.8 | -1.8
CC(=O)N1CC[C@@H]2[C@@H](CO)N(C)c3ccc(-c4ccccc4)cc3[C@@H]21 | -7.0 | 1.0 | -5.8 | -0.9 | -1.0 | ·
Cc1cc(/C=C2\SC(=O)NC2=O)c(C)n1-c1ccc(N2CCOCC2)cc1 | 4.1 | -24.2 | -44.3 | 1.8 | 66.6* | -4.3
O=C1/C(=C/c2cccs2)NC(=S)N1C1CC1 | 15.3 | 8.2 | 47.0* | 6.1 | 6.2 | -2.8
O=[N+]([O-])c1ccc(-c2csc(NN=C3CCCC3)n2)cc1 | 0.9 | -21.9* | 4.9 | 3.3 | 1.9 | -12.9
CCCN1C[C@@H](C)[C@H](OC)CN(C)C(=O)c2ccc(NC(=O)Nc3c(C)noc3C)cc2OC[C@@H]1C | 22.4* | -0.2 | 9.0 | -0.6 | 2.9 | ·
CCc1ccc([C@@H]2CC=C(C(=O)O)[C@H](c3ccc(C(C)(C)C)cc3)N2S(=O)(=O)c2ccc(C)cc2)cc1 | 48.3* | -6.1 | -1.1 | -3.8 | 4.9 | -4.8
C[C@@H]1CN([C@H](C)CO)C(=O)Cc2cc(NS(=O)(=O)c3ccccc3)ccc2O[C@@H]1CN(C)Cc1ccc(C(=O)Nc2ccccc2N)cc1 | 3.7 | -1.3 | 8.1 | -12.5 | -0.2 | ·
C[C@H](CO)N1C[C@H](C)[C@@H](CN(C)S(=O)(=O)c2cccc(F)c2)OCc2ccccc2-c2ccccc2C1=O | · | 4.1 | -15.1 | 16.0 | · | ·
COc1ccc(N2CC(O)=C(c3nc(-c4ccc(Cl)cc4)cs3)C2=N)cc1 | 3.6 | 1.5 | -10.7 | -9.1 | 0.3 | -5.1
Cc1ccc(-c2cn(-c3ccccc3)c(SCC(N)=O)n2)cc1C | · | · | 8.3 | 11.4 | · | -5.6
SMILES | DENV2 CPE rescue | Ecoli rRNA inh | GSIS activator | PGC1a acetyl inh | ERAP1 inh | CaV13 FRET inh
O=C(Nc1nc(-c2ccco2)c(-c2ccco2)s1)c1ccc(F)cc1F | 68.2* | -0.4 | 8.5 | -2.3 | 2.4 | -6.1
C[C@@H]1CCCCO[C@H](CN(C)S(=O)(=O)c2ccc(Cl)cc2)[C@@H](C)CN([C@H](C)CO)C(=O)c2cc(NC(=O)Nc3ccc(F)cc3)ccc2O1 | 8.4 | 2.2 | 19.2 | 9.9 | -0.3 | ·
O=C(c1ccccc1F)N1C[C@@H]2O[C@H](CNS(=O)(=O)c3ccccc3)CC[C@@H]21 | 61.1* | · | · | · | 2.8 | ·
O=[N+]([O-])c1cccc(/C=C/CO)c1 | -1.1 | · | · | -1.7 | 0.8 | ·
COC(=O)c1cn(C(=O)c2ccc(OC)c(OC)c2)c2ccccc12 | 25.8* | -17.6 | 8.8 | · | 5.8 | -2.1
Cc1cc(C)c(C#N)c(SCS(=O)Cc2ccc(Cl)cc2)n1 (stereo not drawn) | -2.7 | -44.4* | -17.8 | 2.0 | 0.3 | -6.8
C[C@H]1CCCCO[C@H](CN(C)S(=O)(=O)c2ccc(Cl)cc2)[C@@H](C)CN([C@@H](C)CO)C(=O)c2cc(NC(=O)CCCN(C)C)ccc2O1 | 5.8 | 3.2 | 14.6 | -8.6 | -0.3 | ·
CC(C)(C)[S@@](=O)N1Cc2cc(C(=O)NCc3ccncc3)nc(-c3cccc(-c4cccc(C#N)c4)c3)c2[C@H]1CCO | -1.0 | 4.9 | 19.1 | 20.0 | 1.9 | ·
CC(C)NC(=O)N(C)C[C@H]1OCCCC[C@H](C)Oc2ccc(NC(=O)Nc3ccc(F)cc3)cc2C(=O)N([C@@H](C)CO)C[C@H]1C | 56.0* | 0.7 | 12.4 | -6.0 | -3.8 | ·
COc1ccc2c3c(n(C)c2c1)[C@@H](CO)NCC31CCN(S(=O)(=O)c2ccccc2)CC1 | · | -4.7 | 7.4 | · | · | ·
CCSC(=S)c1c(C)[nH]n(-c2ccccc2)c1=O | -2.1 | -43.2* | -42.3 | 13.8 | -6.6 | -5.1
O=c1oc2c(CN3CCN(CCO)CC3)c(O)ccc2cc1-c1ccccn1 | 1.0 | 11.4 | -2.6 | -2.6 | 98.5* | +
O=c1c(/C=N/O)c(Nc2ccccc2)nc2ccccn12 | 1.4 | -19.8* | 53.1 | 3.7 | -2.6 | -6.9
CN(C(=O)CCOc1ccccc1)c1c(N)n(Cc2ccccc2)c(=O)[nH]c1=O | -2.9 | 10.0 | 4.2 | -12.6 | 1.8 | -2.0
CCC(=O)Nc1ccc2c(c1)OC[C@H](C)N(C(=O)C1CCC1)C[C@H](C)[C@@H](OC)CN(C)C2=O | 2.1 | -1.3 | -4.2 | 10.1 | 0.2 | ·
COc1ccc2c3c([nH]c2c1)[C@@H](CO)N(S(C)(=O)=O)CC31CCN(CC2CCCC2)CC1 | 53.8* | 0.6 | 1.2 | -6.9 | -0.2 | ·
C[C@@H]1CCCCO[C@H](CN(C)C)[C@@H](C)CN([C@@H](C)CO)C(=O)c2cc(NS(=O)(=O)c3ccc(F)cc3)ccc2O1 | · | 3.1 | 14.1 | -3.9 | · | ·
C=CCNc1sc(C(=O)C2CC2)c(N)c1C#N | · | · | 64.7* | -0.2 | · | -0.3
